# Sampled rows, rich in hits. Any-hit rate of the full collection: about 21%.
# Shiga inhibitor = blocks Shiga toxin action in Vero cells | inhibition, % at 38.7 µM | Vero cells, Shiga toxin protein synthesis inhibition reporter | AID 2315 | actives 9.2% (n = 290,000); in the data active = inhibition mostly above about 28%, no sharp cut-off; inactive = mostly below about 43%; note: 0% is about no effect
# Pf growth 48h = P. falciparum growth inhibition at 48 hours (one generation); P. falciparum luciferase growth in erythrocytes, 48 h; Potency, µM (doses to about 28.7 µM), for the others: at the top dose activity change, negative = inhibition, hits mostly inhibitors; actives 5.9% (n = 310,000); note: potency is the fitted concentration of half-maximal effect; % is set by controls: 0 for no effect and ±100 for the full control effect
#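 Cell-based growth assay: transgenic P. falciparum expressing firefly luciferase, cultured in red cells within RPMI 1640 containing 0.5% w/v Albumax, 24 mM bicarbonate and gentamycin. A drop in luciferase activity indicates inhibition.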
# Cycloheximide cs = affects cycloheximide protein synthesis inhibition readout, counter-screen; cell reporter, cycloheximide protein synthesis inhibition counterscreen; max response, %; actives 12% (n = 300,000); AID 2314; in the data active = max response mostly above about 13%, no sharp cut-off; inactive = mostly below about 14%; note: read at 38.3 µM for the half of the compounds with a filed dose; 0% is about no effect
# Pf growth 96h = P. falciparum growth inhibition at 96 hours; P. falciparum luciferase reporter growth, 96 h; Potency, µM (top dose mostly 28.7 µM), without a hit: at the highest dose activity change, negative = inhibition, most hits filed as inhibitors; actives 6.9% (n = 320,000); AID 504834; note: potency is the fitted concentration of half-maximal effect; % is set by controls: 0 for no effect and ±100 for the full control effect
#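 Compounds incubated with erythrocytes infected by luciferase-expressing P. falciparum (2% hematocrit, 0.05% parasitemia final) for 96 hours, 37 C in 5% CO2. Growth inhibition scored as decreased luciferase luminescence.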
# An asterisk follows results filed as active; u = inconclusive; x = no result given; [ ] = remark or other dose. Unless noted, calls come from the whole dose curve; as a rule, active = well fitted inhibition curve with a large enough effect; inconclusive = small, poorly fitted or top-dose-only effect, or another doubt; inactive = no such curve, though single readings can be large or run the other way.
SMILES,Shiga inhibitor,Pf growth 48h,Cycloheximide cs,Pf growth 96h
COc1ccccc1-n1c(SCC(=O)N2CCc3ccccc32)nc2c(c1=O)SCC2,-3,12µM*,9,u
COc1ccccc1C(=O)Nc1ccc(S(=O)(=O)Nc2cnc3ccccc3n2)cc1,-7,-3%,1,18%
Cc1ccc(C)[n+](CC(=O)N2CCCCC2)c1,-5,85%[1.15 µM],-3,-11%
CCOC(=O)CSc1nc(-c2ccncc2)ccc1C#N,87*,85%,37*,4%[5.75 µM]
O=C(C1=C[C@@H](c2csc3ccccc23)C[C@@H](OCCCCO)O1)N1CCN(Cc2ccc3c(c2)OCO3)CC1,-7,u,3,12µM*
O=C(N/N=C/c1cc(Br)cc(Br)c1O)c1ccncc1,-7,9.3µM*,-1,16%
Cc1cccc(S(=O)(=O)C(C#N)c2nc3ccccc3nc2N2CC(C)OC(C)C2)c1 (configuration not stated),26,u,7,25%
Cc1ccc(S(=O)(=O)N2c3cc(C)ccc3OCC2C(C)(C)C)cc1 (configuration not stated),3,13µM*,12,u
Fc1ccc(OCc2nn3cnnc3s2)cc1,-6,18%,-2,x
COc1ccccc1-n1c(SCC(=O)Nc2ccc3c(c2)OCO3)nc2c(c1=O)SCC2,7,u,0,1%
CCC(C(=O)OCC(=O)Nc1cc(C)ccc1OC)c1ccccc1 (configuration not stated),32,0%,26*,21%
COc1ccc(-c2nc(-c3ccccc3)c(-c3cc([N+](=O)[O-])ccc3C)[nH]2)cc1O,19,5.2µM*,-6,u
Cc1ccc(N2CCN(S(=O)(=O)c3c(C)nc4scc(C)n4c3=O)CC2)c(C)c1,14,-14%,-7,u
COC(=O)C1CN(C(=O)COc2ccc(C)cc2)c2ccccc2O1 (configuration not stated),1,0%,8,6%
C/C(=N\NC(=S)NC1CCCCC1)c1c(F)cccc1F,31,-15%,16,10µM*
COc1ccc(CNC(=O)Cc2csc(NC(=O)Nc3ccccc3OC)n2)cc1,x,-12%,x,u
O=C(CSc1nnc(Cn2nnc(-c3ccccc3)n2)n1-c1ccccc1)Nc1ccc(F)cc1,-8,9.3µM*,0,x
N=C1c2ccccc2CN1NC(=O)c1ccccc1,37,51%,7,98%
O=C(c1cccc(S(=O)(=O)N2CCCCCC2)c1)N1CCN(c2ccccc2F)CC1,-5,12µM*,1,12%
CC(C)SCc1nc2ccccc2[nH]1,14,21%,15*,x
COc1cccc(CC(=O)Nc2cccc3ccccc23)c1,-8,-11%,-3,-4%
CC1CC(C)CN(S(=O)(=O)c2cccc(C(=O)N3CCN(c4ccc(F)cc4)CC3)c2)C1 (configuration not stated),x,12µM*,x,u
CN1CCN(c2nc(-c3ccc(Cl)s3)cs2)CC1,50*,68%,46*,66%
CCOc1ccc2nc(C)cc(C(=O)O)c2c1,-12,12%,-2,u
CC(C)c1nnc(NC(=O)Cc2ccc(Br)cc2)s1,-11,12%,-2,-13%
SMILES,Shiga inhibitor,Pf growth 48h,Cycloheximide cs,Pf growth 96h
Cc1nsc2nc3c(F)c(F)c(F)c(F)c3cc12,-4,49%,-4,12%
Cc1noc(C)c1CSc1ccccc1C(=O)O,-14,-4%,8,30%
CCn1c(=O)n(CC)c2cc([N+](=O)[O-])c(N3CCNCC3)cc21,7,-18%,5,5.9µM*
CC(C)[C@H](NC(=O)c1ccccc1)C(=O)OCc1nnc(-c2ccccc2)o1,24,23%,13,10%
C#CCNc1ccc([N+](=O)[O-])cc1,22,38%,16*,-5%
CCN1CCN(c2ccc(NC(=O)c3ccc(F)cc3)cc2Cl)CC1,43*,u,30*,-34%
O=[N+]([O-])c1ccc(Sc2ccccn2)nc1,31,u,3,8.3µM*
Cc1nc(NC(=O)c2ccc(OCC(C)C)cc2)sc1Cc1ccc2c(c1)OCO2,30*,u,19*,u

# Compound activity (PubChem)
